PubChem BioAssay (EPA / NIEHS)
Calls of active or inactive are those of the source. Rule for the calls: active = hit-call score of the fitted dose curve at least 0.9, where 1 is the maximum; inactive = score below 0.9.

The compounds below were run on Cytochrome P450 (CYP24A1), CYP24A1 (gene 1591) (assay: LTEA_HepaRG_CYP24A1: Life Technologies and Expression Analysis (LTEA) Assay for Cytochrome P450 (CYP24A1) using HepaRG (AID 2283478)). Conditions: mRNA level, 48 h; actives raise or lower the signal.
Method: LTEA_HepaRG is a cell based, multiplexed-readout assay that uses HepaRG, a human liver cell line, with measurements taken at 48 hours after chemical dosing on a 96-well plate.LTEA_HepaRG_CYP24A1 is one of 102 assay component(s) measured in the LTEA HepaRG cell culture assay. It is a marker of NR mediated metabolism.Data from the assay component LTEA_HepaRG_CYP24A1 was analyzed into 1 endpoint. This assay endpoint, LTEA_HepaRG_CYP24A1, was analyzed with bidirectional fitting relative to DMSO as the negative control and baseline of activity. Using a type of inducible reporter, measures of mRNA induction for gain or loss-of-signal activity can be used to understand regulation of transcription factor activity. To generalize the intended target to other relatable targets, this assay endpoint is annotated to the cyp intended target family, where the subfamily is xenobiotic metabolism.
A total of 1060 chemcials from the ToxCast library were tested in eight-point concentration-response experiments. Cell culture and cytotoxicity assays were conducted at Thermo Fisher Scientific's Custom Services facility (Madison, WI). A single lot of human HepaRG cells (Thermo Fisher Scientific, Frederick, MD) was used for the cell culture experiments. 96-well format collagen type I coated plates of human HepaRG cells were prepared using established methods. Briefly, cryopreserved HepaRG cells were thawed, plated at a density of approximately 100,000 cells/well in HepaRG Thaw, Plate, and General Purpose media (HPRG770, Thermo Fisher Scientific), and incubated for 48 hours. 0.5% DMSO was selected as vehicle control to balance the requisite need of DMSO in HepaRG cultures to maintain differentiation (for example, baseline metabolism, proportions of hepatocytes vs. cholangiocytes), while enabling further hepatic receptor pathway activation (for example, PXR and CAR) in response to chemical exposure. 48 hours after plating, the culture medium was replaced with HepaRG Serum-Free Incudtion Media. Cells were exposed to each test chemical in duplicate and maintained in CO2 incubators for another 48 hours. Chemical plates were thawed to room temperature and 200x concentrations of treatment groups were prepared. 8-point conentration-reponse curves were made with the highest exposure at 100 uM, followed by half-log dilutions, all in 0.5% DMSO. Each test plate contained variouse controls, induction positive controls (1mM phenobarbital), cytotoxicity positive controls ([…] aflatoxin B1), vehicle controls (0.5% DMSO), and total lysis controls (0.5% DMSO). Cell morphology images were taken using an Essen IncuCyte FLR automated microscope, with six 96-well plates imaged in about 24 minutes. Images were captured and exported and JPEG files. Spent culture media was transfered to black-well plates for the LDH assay, and remaining media was sorted at -80 C for later use. Cells were treated with RLT buffer and frozen until shipped for gene expression analysis. Total RNA was isolated from the cell suspension in 75 uL of Buffer RLT (Qiagen, Germantown, MD 20874) by Quintiles/Expression Analysis (Durham, NC) using a custom isolation procedure. Total RNA from each plate well was transferred to a preamplification plate. Fluidigm's 96.96 Dynamic ArrayTM (Fluidigm, Amsterdam, the Netherlands) technology was used for gene expression analyses by quantitative reverse transcription polymerase chain reaction (qRT-PCR, performed by Quintiles/Expression Analysis, Durham, NC)89. Standard TaqManTM Assays (Applied Biosystems/ThermoFisher Scientific, Foster City, CA) were used to assess the expression of 93 genes selected based on their selectivity and sensitivity to important hepatic receptors known to be modulated by environmental chemicals; importance in human hepatocyte functionality; and hepatotoxicity. […]

| SMILES | outcome | AC50 |
| --- | --- | --- |
| CCCCCCCCOC(=O)CCCCCCCCC(=O)OCCCCCCCC | inactive | – |
| NC(=O)N1C(=O)C(C(=O)c2cc(Cl)cs2)c2cc(F)c(Cl)cc21 (stereo not given) | inactive | – |
| CCCCOCCO | inactive | – |
| CCN(CC)CCNc1ccc(CNC=O)c2sc3ccc(OC)cc3c(=O)c12 | inactive | – |
| CCC(=C(c1ccc(O)cc1)c1ccc(OCCN(C)C)cc1)c1ccccc1 | inactive | – |
| NC(=O)N(O)[C@@H]1C=C[C@H](Oc2cccc(Oc3ccc(F)cc3)c2)C1 | inactive | – |
| COc1ccc([N+](=O)[O-])cc1N | inactive | – |
| Cc1cc(CCN2CCN(c3nsc4ccccc34)CC2)cc2c1NC(=O)CC2(C)C | inactive | – |
| CCc1nn(C2CCCCC2)c2cc(C3(C#N)CCC(C(=O)O)CC3)ccc12 (stereo not given) | inactive | – |
| CC1=C(/C=C/C(C)=C/C=C/C(C)=C/C(=O)O)C(C)(C)CCC1 | – | 12.8 µM (active) |
| Nc1cccc2c(N)cccc12 | inactive | – |
| CC(C)(C)c1ccc(O)c(C(C)(C)C)c1 | – | 0.01 µM (active) |
| CC(O)CO (stereo not given) | inactive | – |
| OC1CCC(C2CCCCC2)CC1 (stereo not given) | inactive | – |
| CN1CCN(c2ccccc2/C=C2\SCCN(c3ccc(Cl)c(Cl)c3)C2=O)CC1 | inactive | – |
| CN(C)C=O | inactive | – |
| CC(C)(C)c1cc(C(C)(C)C)c(O)c(C(C)(C)C)c1 | inactive | – |
| O=[N+]([O-])c1ccc(O)cc1 | inactive | – |
| CC(=O)NC1(c2cccc(F)c2)CCN(CC[C@@]2(c3ccc(Cl)c(Cl)c3)CN(c3ccccc3)C(=O)CO2)CC1 | inactive | – |
| Oc1cccc(O)c1 | inactive | – |

| SMILES | outcome | AC50 |
| --- | --- | --- |
| c1ccc2c(c1)Cc1ccccc1-2 | inactive | – |
| CC(=O)CC(C)(C)O | inactive | – |
| CC(C)(C)c1cccc(C(C)(C)C)c1O | inactive | – |
| Cc1oc(-c2ccccc2)nc1CCOc1ccc(C[C@H](Nc2ccccc2C(=O)c2ccccc2)C(=O)O)cc1 | inactive | – |
| CC[C@H](C)[C@@H](C(=O)O)n1sc2ccccc2c1=O | inactive | – |
| CCCOC(=O)c1ccc(O)cc1 | inactive | – |
| C#C[C@]1(O)CC[C@H]2[C@@H]3CCC4=CC(=O)CC[C@@H]4[C@H]3CC[C@@]21C | inactive | – |
| O=C(O)c1ccccc1C(c1ccc(O)cc1)c1ccc(O)cc1 | inactive | – |
| CCOC(=O)CC(O)(CC(=O)OCC)C(=O)OCC | inactive | – |
| CCCCC(CC)COC(=O)CCCCC(=O)OCC(CC)CCCC (stereo not given) | inactive | – |
| C[C@@H]1C[C@H]2[C@@H]3CCC4=CC(=O)C=C[C@]4(C)[C@@]3(F)[C@@H](O)C[C@]2(C)[C@@]1(O)C(=O)COP(=O)(O)O | inactive | – |
| c1ccc2cc3c(ccc4ccccc43)cc2c1 | inactive | – |
| ClC1=C(Cl)C(Cl)(Cl)C(Cl)=C1Cl | inactive | – |
| COC(=O)CCCCC(=O)OC | inactive | – |
| CCCCCCCC(=O)O | inactive | – |
| C=C(C)C(=O)OCCC(F)(F)C(F)(F)C(F)(F)C(F)(F)C(F)(F)C(F)(F)F | inactive | – |
| COCC(C)OCC(C)O (stereo not given) | inactive | – |
| OC1CCCCC1 | inactive | – |
| CCC(C)(C)C1CCC(O)CC1 (stereo not given) | inactive | – |
| CCCCCCCCCCCCc1ccccc1S(=O)(=O)O | inactive | – |
